SIAE inh: inhibitors of human sialic acid acetylesterase SIAE | 0.69% of 370,000 active | Q9HAT2 | inhibition, % at 9.66 µM | SIAE FP-Rh probe binding, fluorescence polarization;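 active = inhibition above a cutoff: mean of compounds within the control limits plus 3 SD of those, cut at about 17% in these data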
Fam108B counter: counter-screen for RBBP9 inhibitors: inhibitors of mouse Fam108B; recombinant Fam108B, FP-Rh probe fluorescence polarization; inhibition, % at 9.51 µM; 0.33% of 300,000 active; AID 1947;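 active = inhibition above the screen mean inhibition plus 3 SD, computed separately per campaign, cut at about 18% in these data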;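 also: inhibitors lower polarization as less probe binds the enzyme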
TCR CD3 inh: inhibitors of human TCR-CD3 interaction. TAMRA-labeled TCR probe fluorescence, biochemical. inhibition, % at 9.4 µM. 0.37% of 360,000 active. AID 651800; in the data active = inhibition above about 19%;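 also: recombinant mutant TCR 2C K166C tagged with TAMRA read by polarization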
PRMT1 FP inh: inhibitors of human PRMT1 | Q99873 | recombinant PRMT1, activity-based probe fluorescence polarization | inhibition, % at 2.79 µM | 1.3% of 370,000 active;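 active = inhibition above about 21% made by adding two undisclosed values, limit read from the data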
Target sequence (Q99873 whole entry, looked up): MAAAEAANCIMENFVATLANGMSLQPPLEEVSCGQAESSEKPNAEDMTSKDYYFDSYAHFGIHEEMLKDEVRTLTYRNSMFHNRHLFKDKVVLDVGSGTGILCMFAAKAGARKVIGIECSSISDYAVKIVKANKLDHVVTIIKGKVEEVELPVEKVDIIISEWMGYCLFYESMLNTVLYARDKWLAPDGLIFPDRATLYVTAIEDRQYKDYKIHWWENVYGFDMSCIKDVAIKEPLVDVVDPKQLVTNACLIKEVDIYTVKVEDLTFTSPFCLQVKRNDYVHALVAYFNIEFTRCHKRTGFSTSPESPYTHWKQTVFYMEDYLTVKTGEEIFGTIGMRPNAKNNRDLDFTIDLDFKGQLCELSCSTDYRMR
PME-1 primary: PME-1 (human) inhibition | Q9Y570 | inhibition, % at 5.9 µM | recombinant PME-1, FP-Rh probe fluorescence polarization | 0.53% of 320,000 active;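 active = inhibition above the campaign mean of all compounds plus 3 SD, cut at about 26% in these data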;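 also: competitive labeling of PME-1 active site by serine hydrolase directed probe; inhibitors block probe labeling so polarization falls and inhibition rises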
PAD4 FP inh: blocks human protein arginine deiminase 4 | Q9UM07 | recombinant PAD4, RCA probe fluorescence polarization | inhibition, % at 6.36 µM | 0.41% of 330,000 active | AID 485272;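 active = percent inhibition above a cutoff equal to the mean of all tested compounds plus 3 SD, cut at about 15% in these data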
PRMT1 inh conf: confirmation of human PRMT1 inhibitors; shares compounds with PRMT1 FP inh; recombinant His-PRMT1, activity-based probe fluorescence polarization; inhibition, % at 2.79 µM; 42% of 3,300 active; AID 687036;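 active = mean inhibition across replicates above the hit cutoff derived for the earlier primary screen, cut at about 22% in these data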
Of the large screens only hits and unclear results are named; the others gave an inactive call (follow-up assays come after a bar, where shown). Shown are actives, neighbours in structure and some others; about 2.6% of the full set was active somewhere.

CC(C)C[C@H](NC1(C(=O)NCCc2c[nH]c3ccccc23)CCC1)C(=O)NCCCc1ccccc1	none (no result: Fam108B counter, TCR CD3 inh, PME-1 primary, PAD4 FP inh)
COc1ccccc1C1C(C(C)=O)=C(C)N=c2s/c(=C\c3cc(OC)c(OC)c(OC)c3)c(=O)n21 (centres undefined)	none
O=C(NCc1ccccc1)C1(C(=O)C2CC2)CC(c2ccccc2C(F)(F)F)=NO1 (centres undefined)	none (no result: Fam108B counter, TCR CD3 inh, PME-1 primary, PAD4 FP inh)
Cn1c(N)c(C(=O)CSc2nc3ccccc3[nH]2)c(=O)n(C)c1=O	PRMT1 FP inh 28 | PRMT1 inh conf inactive
COc1ccc(N=C2NC(=O)/C(=C\C=C\c3ccco3)S2)cc1	none (no result: Fam108B counter, PME-1 primary, PAD4 FP inh)
CC(C)c1nnc(N2C(=O)C(O)=C(C(=O)c3cccs3)C2c2ccccc2)s1 (centres undefined)	PRMT1 FP inh 79 (no result: Fam108B counter, PME-1 primary, PAD4 FP inh) | PRMT1 inh conf 76
O=[N+]([O-])c1ccc(Cl)c(C2Nc3cccc4cccc(c34)N2)c1	PRMT1 FP inh 53 | PRMT1 inh conf 26
O=C1C[C@@H](c2ccccc2)N=C2N(Cc3ccc4c(c3)OCO4)C/C(=C/c3ccccc3)N12	none (no result: Fam108B counter, TCR CD3 inh, PME-1 primary, PAD4 FP inh)
COC(=O)N[C@H](C(=O)N[C@@H](Cc1ccccc1)[C@@H](O)CN(Cc1ccc(-c2ccccn2)cc1)NC(=O)[C@@H](NC(=O)OC)C(C)(C)C)C(C)(C)C	none (no result: Fam108B counter, TCR CD3 inh, PME-1 primary, PAD4 FP inh)
CCOC(=O)C1=C(C)N(c2ccccc2)C(=O)/C1=C\c1ccco1	none
Cc1ccccc1S(=O)(=O)N1CCC(c2nc3ccccc3o2)CC1	none (no result: Fam108B counter, TCR CD3 inh, PME-1 primary, PAD4 FP inh)
O=C(O)C1CC(c2ccccc2)=Nc2ccccc2S1 (centres undefined)	none
CC1(C(=O)NCc2cccc(C(F)(F)F)c2)CCN1Cc1cc2ccccc2o1 (centres undefined)	none (no result: Fam108B counter, PME-1 primary, PAD4 FP inh)
Cc1cc(=O)[nH]c(SCC(=O)Nc2nc(-c3ccccc3)cs2)n1	none
CC(=NNC(=O)CSc1nnc(-c2ccccc2)n1-c1ccccc1)c1cccc([N+](=O)[O-])c1	none (no result: Fam108B counter, TCR CD3 inh, PME-1 primary, PAD4 FP inh)
Cc1cccc(C)c1NC(=O)/C(=C/c1ccco1)c1ccccc1	PRMT1 FP inh 26 | PRMT1 inh conf inactive
O=C(O)Cc1sc(Nc2ccc(F)cc2)nc1-c1cccs1	PRMT1 FP inh 31.4 | PRMT1 inh conf inactive
O=C(N/N=C/C=C\c1ccco1)c1cccs1	PRMT1 FP inh 33 | PRMT1 inh conf 23
CCN(CC(=O)Nc1c(F)cccc1F)C(=O)CCCOc1ccc(OC)cc1	none
CCN1C(=O)/C(=C/C=C2/Sc3ccc4ccccc4c3N2CCO)SC1=S	PRMT1 FP inh 44 | PRMT1 inh conf inactive
COc1ccc(OC)c(-n2c(=S)[nH]c3c(sc(=S)n3-c3ccccc3C)c2=O)c1	PRMT1 FP inh 48 | PRMT1 inh conf inactive
COc1cccc(NC(=O)c2nc(S(C)(=O)=O)ncc2Cl)c1	PRMT1 FP inh 40 | PRMT1 inh conf inactive
CCCCCCCCN1C(=O)[C@@H](CC(=O)N2CCN(C(=O)c3ccco3)CC2)C[C@@]2(C(=O)OC)C1=C[C@H](COCc1ccccc1)O[C@@H]2C	none (no result: Fam108B counter, TCR CD3 inh, PME-1 primary, PAD4 FP inh)
CCOc1ccc(-n2c(COc3ccccc3)nnc2SCc2nc3ccccc3[nH]2)cc1	none (no result: Fam108B counter, TCR CD3 inh, PME-1 primary, PAD4 FP inh)
CCOC(=O)c1c(N)sc(=S)c2c1CCC2	PRMT1 FP inh 27 | PRMT1 inh conf inactive
O=C1CC[C@@H](O)CCN1CC[C@H](Sc1ccccc1)c1ccccc1	none
CC(=O)Nc1ccc(S[C@@H](CCN2CC[C@H](O)CCC2=O)c2ccccc2)cc1	PRMT1 FP inh 36 (no result: Fam108B counter) | PRMT1 inh conf 28
COC(=O)c1ccc2c(c1O)C(=O)c1ccccc1C2=O	none
O[C@H](COc1cccc(Br)c1)CN1CCC(C(O)(c2ccccc2)c2ccccc2)CC1	none (no result: Fam108B counter, TCR CD3 inh, PME-1 primary, PAD4 FP inh)
COCCN(C(=S)Nc1c(C)cc(C)cc1C)C(C)c1cccnc1 (centres undefined)	PRMT1 FP inh 74 | PRMT1 inh conf 63
COc1ccc(-n2ccnc(SCC(=O)NC3CCCC3)c2=O)cc1OC	none
C[C@H](O)[C@@H]1CN2CCc3c([nH]c4ccccc34)[C@@H]2C[C@@H]1N(C)C(=S)NCCc1ccccc1	PRMT1 FP inh 49 (no result: Fam108B counter, PME-1 primary, PAD4 FP inh) | PRMT1 inh conf inactive
O=C(NCc1ccccc1)c1ccc(CO)cc1	none (no result: Fam108B counter, TCR CD3 inh, PME-1 primary, PAD4 FP inh)
CCCC(=O)NC(c1ccco1)c1cc([N+](=O)[O-])c2cccnc2c1O (centres undefined)	none
Nc1c(C(=O)Nc2ccc(Br)cc2)sc2nc(-c3ccco3)ccc12	PRMT1 FP inh 45, PME-1 primary 36 | PRMT1 inh conf inactive
CCCCCCCCCCCCCCCC[n+]1ccc(C(N)=O)cc1	none
CN(C)S(=O)(=O)c1cccc(C(=O)N2CCc3ccccc32)c1	none
CN(C)S(=O)(=O)c1cccc(NC(=O)COC(=O)/C=C/c2ccco2)c1	none
CC(C)N(Cc1cn(Cc2ccccc2)nn1)S(=O)(=O)c1ccccc1Br	none (no result: Fam108B counter, TCR CD3 inh, PME-1 primary, PAD4 FP inh)
Fc1ccccc1/C=N/Nc1nn[nH]n1	none
O=C(Nc1nc(-c2ccco2)c(-c2ccco2)s1)C1CCC1	PRMT1 FP inh 35 | PRMT1 inh conf inactive
C=CCNC(=S)Nc1ccc2nsnc2c1	none
COC(=O)Cn1c(CCS(=O)(=O)c2ccc(C)c(C)c2)nc2ccccc21	none
O=C(C1CCN(C2CC(=O)N(Cc3ccccc3)C2=O)CC1)N1CCCCCC1 (centres undefined)	PRMT1 FP inh 57 | PRMT1 inh conf inactive
Cc1ccc(-n2ccnc(SCC(=O)NC3CCCCC3)c2=O)cc1F	PRMT1 FP inh 26.4 | PRMT1 inh conf inactive
